GDH-TPI counter-1: inhibits GDH-TPI coupling enzymes, artifact for Mtb FBA screen | GDH-TPI coupled enzyme counterscreen, NADH absorbance | inhibition, % at 4.8 µM | 360,000 tested, 1.2% active; in the data active means inhibition above about 30%;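 further: 0% = DMSO wells and 100% = wells lacking the enzyme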
Bead autofluor: counter-screen for toxin protease inhibitors: compound fluorescence. compound autofluorescence counterscreen, microsphere flow cytometry; active compounds read high. 360,000 tested, 3.1% active. fluorescence intensity (no concentration beside the values). AID 624483; in the data active means fluorescence intensity above about 16000; inconclusive means no clear call, values can overlap the other calls
FBA Mtb inh: inhibits M. tuberculosis FBA enzyme; P9WQA3; purified M. tuberculosis FBA, fluorescence read-out; inhibition, % at 1 µM; 360,000 tested, 2.3% active; AID 588726; in the data active means inhibition above about 27%;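 further: 0% = vehicle and 100% = reference inhibitor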
BoNT F protease: blocks Botulinum neurotoxin F light chain protease | Multiplex microsphere protease cleavage assay, flow cytometry | inhibition, % at 10 µM | 360,000 tested, 0.22% active | AID 588497; in the data active means inhibition above about 35%, passing the limit was not always enough; inconclusive means no clear call, values can overlap the other calls; further: plate controls were buffer without enzyme for full effect and enzyme alone for no effect
BoNT A protease: BoNT A light chain protease inhibition; multiplex microsphere protease substrate cleavage, flow cytometry; AID 588499; inhibition, % at 10 µM; 360,000 tested, 0.17% active; further: plate controls were buffer without enzyme for full effect and enzyme alone for no effect
Anthrax LF prot: anthrax lethal factor protease inhibition | AID 588501 | 360,000 tested, 0.12% active | inhibition, % at 10 µM | multiplex microsphere protease cleavage assay, LF; further: plate controls were buffer without enzyme for full effect and enzyme alone for no effect
Target sequence (P15917 whole entry, looked up): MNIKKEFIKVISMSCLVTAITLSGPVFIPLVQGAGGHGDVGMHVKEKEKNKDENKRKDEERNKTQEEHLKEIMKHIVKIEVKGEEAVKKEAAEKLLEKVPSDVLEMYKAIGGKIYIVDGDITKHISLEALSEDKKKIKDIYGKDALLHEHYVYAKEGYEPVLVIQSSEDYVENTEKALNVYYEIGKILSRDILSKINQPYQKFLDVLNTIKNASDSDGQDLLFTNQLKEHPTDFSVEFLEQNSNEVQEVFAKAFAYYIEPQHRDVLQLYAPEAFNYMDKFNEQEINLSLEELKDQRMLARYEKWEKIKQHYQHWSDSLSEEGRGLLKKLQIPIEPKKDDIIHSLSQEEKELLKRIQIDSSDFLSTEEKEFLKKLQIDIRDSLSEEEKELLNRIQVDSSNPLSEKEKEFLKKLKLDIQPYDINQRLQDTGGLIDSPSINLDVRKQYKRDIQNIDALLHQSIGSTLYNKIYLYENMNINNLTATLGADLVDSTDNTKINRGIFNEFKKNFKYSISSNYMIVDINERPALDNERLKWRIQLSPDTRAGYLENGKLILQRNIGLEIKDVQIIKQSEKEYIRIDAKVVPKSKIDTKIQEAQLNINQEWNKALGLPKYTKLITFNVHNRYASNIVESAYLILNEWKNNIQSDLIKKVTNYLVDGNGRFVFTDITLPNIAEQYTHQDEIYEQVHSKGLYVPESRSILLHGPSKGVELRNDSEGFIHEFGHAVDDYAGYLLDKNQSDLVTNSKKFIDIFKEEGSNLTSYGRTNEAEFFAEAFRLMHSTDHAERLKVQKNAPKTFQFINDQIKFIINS
Mtb FBA inh conf: confirmation of M. tuberculosis fructose-bisphosphate aldolase inhibitors | shares compounds with FBA Mtb inh | purified M. tuberculosis FBA, fluorescence read-out | inhibition, % at 1 µM | 5,600 tested, 78% active | AID 651616; in the data active means inhibition above about 27%;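 further: 0% = vehicle wells and 100% = reference inhibitor wells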
GDH-TPI counter-2: GDH-TPI inhibition counter-screen for FBA inhibitors; shares compounds with FBA Mtb inh; GDH-TPI coupled enzyme counterscreen, fluorescence; inhibition, % at 1 µM; 5,600 tested, 81% active; in the data active means inhibition above about 10%
GDH-TPI DR: counter-screen for M. tuberculosis FBA inhibitors: GDH-TPI dose response. GDH-TPI coupled enzyme assay, fluorescence, artifact counterscreen. shares compounds with FBA Mtb inh. IC50, µM. 170 tested, 79% active; call rule not given here
Numbers without * were called inactive; ? = inconclusive; . = no result shown; + = active, no number. Compounds with a hit are over-represented: about 6.7% of the library has one in this group of screens. Unless noted, no stated cut-off is given here; in the data, active means inhibition above about 30%; inconclusive means no clear call, values can overlap the other calls; inactive means below that.

SMILES | GDH-TPI counter-1 | Bead autofluor | FBA Mtb inh | BoNT F protease | BoNT A protease | Anthrax LF prot | Mtb FBA inh conf | GDH-TPI counter-2 | others
Cc1[nH]n(S(=O)(=O)Cc2ccccc2)c(=O)c1N=Nc1ccccc1Cl | -4.8 | 4094 | 40.3* | 2.3 | 0.1 | -1.5 | -4.2 | -6.2
Fc1cccc2sc(Nc3nnc(-c4ccccc4)o3)nc12 | 44.6* | 4068 | 63.8* | -17.3 | -0.9 | -1.8 | + | +
CN(C(=O)C1CCCO1)c1nnc(-c2ccccn2)s1 (stereo unspecified) | 10.5 | 3619 | 67.9* | 2.7 | -0.2 | -3.8 | 159.9* | 146.3*
COc1cc(=O)[nH]c(SC(C)C(=O)Nc2cccc3ccccc23)n1 (stereo unspecified) | -0.7 | 3858 | 1.8 | -11.3 | -1.3 | -3.2 | . | .
Cc1ccc(SCc2cc(=O)n3[nH]c(C)nc3n2)cc1 | -3.1 | 4345 | 11.4 | 1.1 | 0.6 | -2.8 | . | .
Cc1ccc(OCCNC(=O)CCc2nc3sc4c(c3c(=O)[nH]2)CCCC4)cc1 | -2.4 | 6013 | 1.8 | 3.9 | 1.1 | 0.4 | . | .
N#Cc1c(C(F)(F)F)cc(-c2ccco2)nc1SCc1ccncc1 | -0.5 | 4434 | 28.6* | 4.1 | 4.8 | 5.4 | 56.2* | 32.4*
COC(=O)c1ccccc1NCCO | 9.5 | 3799 | 109.3* | ? | 1.5 | -8.0 | 66.5* | 55.3*
OCCOCCNc1ncnc2sc(-c3ccccc3)cc12 | 15.0 | 3898 | 32.1* | -13.8 | 0.3 | -2.2 | 10.8 | 14.8*
C/C(CC(=O)Nc1ccc(N(C)C)cc1)=N\NC(=O)c1ccccc1Cl | 16.1 | 3541 | 0.3 | -8.3 | -0.6 | -8.7 | . | .
CCOC(=O)C1=C(C)NC(C)=C(C(=O)OCC)C1c1cn(-c2ccccc2)nc1-c1ccco1 | 4.1 | 2506 | 60.9* | -7.5 | 0.1 | 1.2 | 3.2 | -5.6
Cc1ccc(C2Nc3ccccc3C(=O)N2Cc2ccco2)cc1 (stereo unspecified) | 13.6 | 3661 | 43.0* | 9.7 | -0.7 | -7.1 | 85.7* | 56.2*
CCCNc1cc(C)c(C#N)c2nc3ccccc3n12 | 13.6 | 3286 | 69.5* | 0.7 | -0.2 | -6.7 | 55.4* | 44.9*
CN1CCN(S(=O)(=O)c2ccc(N3CCN(C(c4ccccc4)c4ccccc4)CC3)nc2)CC1 | 4.4 | 4653 | 81.0* | -3.4 | -0.3 | -4.0 | + | 173.2*
COCCN(Cc1cn(C)nc1-c1ccc(Oc2ccccc2)cc1)C(C)C | 4.9 | 4079 | 1.4 | ? | -6.9 | -19.3 | . | .
O=c1cc(-c2cccnc2)oc2c1ccc1ccccc12 | 0.0 | 3825 | 44.9* | -19.4 | -4.1 | ? | + | 186.3*
CN(C)CCNC(=O)c1cccn(Cc2cc(C(F)(F)F)cc(C(F)(F)F)c2)c1=O | 12.3 | 3673 | 61.5* | -8.1 | 0.5 | -6.3 | 1.9 | -2.1
COc1cccc(C2=CC(=O)CC(C)(C)C2=O)c1 | 22.6 | 3642 | 1.3 | 3.9 | 0.6 | -5.0 | . | .
Cc1cc2ncc(-c3cccs3)nc2cc1C | 8.1 | 3737 | 73.3* | 27.6 | 1.7 | -11.5 | 67.6* | 58.1*
Cc1cc(C)c(C(=O)COC(=O)c2c(C)noc2C)cc1C | -0.4 | 2961 | 1.1 | 5.0 | 0.3 | -3.4 | . | .
O=C(CCNC(=O)c1ccccc1Cl)NCc1ccncc1 | 2.1 | ? | 4.0 | -0.7 | 4.1 | -0.6 | . | .
Cc1c(Cl)cccc1NC(=O)CSc1sc2c(O)cc(=O)[nH]c2c1C#N | 21.4 | 3522 | -0.9 | -16.1 | -3.4 | -6.7 | . | .
N=c1c(C(=O)NCCN2CCOCC2)cc2c(=O)n3ccccc3nc2n1CCCN1CCOCC1 | 10.7 | 4762 | 88.4* | -2.4 | -1.2 | -1.3 | 155.7* | 117.2*
O=C(CCS(=O)(=O)c1ccc(Br)cc1)N1CCN(c2ccc(F)cc2)CC1 | -1.6 | 6558 | 0.6 | -3.8 | -2.1 | 0.1 | . | .
Cc1nn(-c2ccccc2)nc1C(=O)OCC(=O)N1CCC(C)CC1 | -1.4 | 8709 | 28.4* | 2.1 | 2.8 | 7.9 | 94.0* | 76.5*
SMILES | GDH-TPI counter-1 | Bead autofluor | FBA Mtb inh | BoNT F protease | BoNT A protease | Anthrax LF prot | Mtb FBA inh conf | GDH-TPI counter-2 | others
Nc1ccc(Nc2ccccc2)c(S(=O)(=O)O)c1 | 13.0 | 3477 | 89.7* | -8.5 | -0.9 | 0.6 | 84.5* | 70.0*
COc1ccc(C(=O)Nc2cc(OC)c(Cl)cc2OC)cc1 | -4.5 | 4944 | -1.4 | -9.9 | -0.1 | -9.0 | . | .
CN(C(=O)C1CCCO1)c1nnc(-c2ccncc2)s1 (stereo unspecified) | 3.7 | 4338 | 63.0* | 8.3 | 0.3 | 0.4 | 104.5* | 89.0*
CC1(C)CC(=O)C2=C(C1)OC(N)=C(C#N)C2c1ccc2c(c1)OCO2 (stereo unspecified) | -26.6 | 3654 | -3.5 | ? | -4.1 | 2.7 | . | .
Nc1ccccc1NC(=O)c1ccccc1N | 7.0 | 3828 | 61.4* | 4.7 | 0.1 | 0.9 | 100.7* | 87.1*
N=C(N)N=Nc1c(O)[nH]c2ccc(Br)cc12 | 12.4 | 2679 | -3.5 | -2.6 | 0.1 | -2.4 | . | .
COc1ccc(Cc2c(-c3ccc(OC)c(OC)c3)nc3ccc(C)cn23)c(C)c1 | . | 6130 | 30.8* | -8.1 | 2.7 | 1.4 | 53.6* | 43.0*
Cc1c(Cc2ccccc2)c(=O)oc2cc(OCc3nn[nH]n3)ccc12 | 17.6 | 2817 | 83.2* | -8.9 | -0.8 | -1.7 | 3.5 | 0.7
CCc1ccc(S(=O)(=O)Nc2c(C)nc3nc[nH]n3c2=O)cc1 | 12.7 | 2939 | -9.1 | 10.3 | 0.1 | -2.7 | . | .
Cc1ccc2nc(/C(C#N)=C\c3ccc(Oc4ccc(C(F)(F)F)cc4[N+](=O)[O-])cc3)[nH]c2c1 | 13.9 | 2447 | 1.6 | 6.9 | 1.9 | -0.3 | . | .
COC(=O)c1ccc(C(=O)OC)c(NC(=S)N2CCCCC2C)c1 (stereo unspecified) | 2.2 | 8752 | 100.0* | 8.8 | 2.9 | -3.6 | 59.9* | 58.7*
Cc1ccccc1OCC(=O)N/N=C/c1cn(Cc2ccccc2)c2ccccc12 | 9.3 | 2729 | -0.5 | -5.2 | -0.4 | -1.0 | . | .
O=C(O)c1cccc(Nc2nc(-c3cc4ccccc4oc3=O)cs2)c1 | 20.3 | 4300 | 28.4* | 9.6 | -3.3 | -11.1 | 84.0* | 71.8*

High-throughput results from PubChem.
